# Tau FP inhib – qHTS for Inhibitors of Tau Fibril Formation, Fluorescence Polarization | Microtubule-associated protein tau (Homo sapiens), P10636 | K18 P301L tau heparin fibrillization, Alexa594 FP, 6 h | Potency, µM (top dose mostly 57.7 µM), for the others: top-dose activity, negative = inhibition, actives largely listed as inhibitors | 280,000 compounds, 0.39% hits; further: nearly all actives have a fitted effect of over 55% in size
# Target sequence (P10636 561-689 P618L limits assumed): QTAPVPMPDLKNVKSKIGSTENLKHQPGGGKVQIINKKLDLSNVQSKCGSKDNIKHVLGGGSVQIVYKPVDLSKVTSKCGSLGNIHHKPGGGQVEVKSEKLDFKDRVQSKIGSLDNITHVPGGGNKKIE
#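 Steps: dispense K18 P301L tau (15 uM plus 0.24 uM Alexa 594 tracer, final) in pH 7 sodium acetate; add compound; add heparin (20 uM final); incubate 6 hr, 37 C; add ThT (30 uM final); after 1 hr ambient, read FP.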
# Tau fibril ThT – qHTS for Inhibitors of Tau Fibril Formation, Thioflavin T Binding; Microtubule-associated protein tau (Homo sapiens), P10636; recombinant tau K18 P301L, heparin-induced fibrillization, ThT fluorescence; Potency, µM (series often up to 57.4 µM), without a hit: top-dose activity, negative = inhibition, most hits filed as inhibitors; 270,000 compounds, 2.1% hits; AID 1460, 2008; further: nearly all actives have a fitted effect of over 55% in size
#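 Aggregation was driven by heparin (20 uM final) acting on recombinant tau […] bearing P301L in 100 mM sodium acetate pH 7; fibrils were detected with Thioflavin T.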
# KinaseGlo FLuc – Counterscreen for Luciferase (Kinase-Glo TM) Inhibition; AID 1379, 2008; Luciferin 4-monooxygenase (Photuris pensylvanica), Q27757; 200,000 compounds, 0.28% hits; Potency, µM (highest dose often 38.3 µM), without a hit: at the highest dose activity change, negative = inhibition, actives largely listed as inhibitors; Kinase-Glo luciferase, ATP luminescence, 8 min; further: nearly all actives have a fitted effect of over 60% in size
#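 Compounds were added to a substrate mix at pH 7.2 (50 mM imidazole, 10 uM ATP, within the enzyme's linear range), followed by Kinase-Glo detection reagent; luminescence was measured after 8 minutes at ambient temperature.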
# Tau fluor counter – Counterscreen qHTS for Inhibitors of Tau Fibril Formation, Fluorescence Polarization; tau K18 P301L (four-repeat tau fragment) Alexa594 fluorescence, heparin fibrillization; Potency, µM (series often up to 57.7 µM), for inactives: top-dose activity change, negative = decrease; 280,000 compounds, 0.93% hits; AID 1463, 2008; further: nearly all actives have a fitted effect of over 55% in size
#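 Human K18 P301L tau (15 uM unlabeled plus 0.24 uM Alexa 594-labeled, final) in 100 mM sodium acetate pH 7 was mixed with compound and 20 uM heparin and incubated 6 hr at 37 C.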
# NPSR antagonist – qHTS Assay for Antagonists of the Neuropeptide S Receptor: cAMP Signal Transduction; CHO-NPSR cells, cAMP TR-FRET, antagonist mode; AID 1461, 2008; 220,000 compounds, 1% hits; Potency, µM (highest dose often 38.3 µM), for the others: at the highest dose activity change, negative = inhibition, hits mostly inhibitors; further: nearly all actives have a fitted effect of over 50% in size
# Target sequence (Q6W5P4 whole entry, looked up): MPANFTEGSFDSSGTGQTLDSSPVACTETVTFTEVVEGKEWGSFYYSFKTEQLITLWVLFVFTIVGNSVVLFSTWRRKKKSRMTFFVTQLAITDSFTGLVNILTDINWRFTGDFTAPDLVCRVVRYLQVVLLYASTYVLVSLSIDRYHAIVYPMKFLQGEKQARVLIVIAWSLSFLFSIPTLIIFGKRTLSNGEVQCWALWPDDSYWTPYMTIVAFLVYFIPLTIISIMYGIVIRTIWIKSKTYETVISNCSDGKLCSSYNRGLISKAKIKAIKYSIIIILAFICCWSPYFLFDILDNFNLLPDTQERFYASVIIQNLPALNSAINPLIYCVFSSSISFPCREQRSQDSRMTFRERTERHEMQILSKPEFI
# Numbers without * were called inactive; u = inconclusive; x = no result shown; ! = repeats disagree; [ ] = another dose, or the depositor's remark. Compounds with a hit are over-represented: about 3.3% of the library has one in this group of screens. The call rests on the fitted dose curve; in most records, active means well fitted curve in the direction sought with a large enough effect; inconclusive means small, poorly fitted or top-dose-only effect, or another doubt; inactive means no such curve, though single readings can be large; an effect the other way counts as inactive or inconclusive. On the % scale 0 is the no-effect control and ±100 the full control effect; potency means the concentration at half of the fitted maximal effect.
SMILES,Tau FP inhib,Tau fibril ThT,KinaseGlo FLuc,Tau fluor counter,NPSR antagonist
O=C(COC(=O)c1ccccc1Cc1ccccc1)Nc1ccc(SC(F)F)cc1,25.1µM*,2.6%,1.6%,u,-45.9%
CCN(C(=O)CCS(=O)(=O)c1cc2c(cc1C)NC(=O)CO2)c1cccc(C)c1,-3.0%,-5.1%,x,-8.4%,x
CCCCN(C)CCCNC(=O)CN1C(=O)COc2ccc(S(=O)(=O)N3CCC(C)CC3)cc21,1.0%,3.6%,x,-0.2%,x
COc1cccc([C@@H]2Oc3ccc(OC)cc3C(=O)[C@H]2OC(=O)Nc2ccc(C)c(Br)c2)c1,-8.5%,-12.0%,-2.7%,-22.2%,x
Clc1ccc(C[n+]2csc3ccccc32)cc1,u,22.4µM*,-3.7%,-11.6%,-20.4%
CC[n+]1ccc(/C=C/c2ccc(N(C)C)cc2)c2ccccc21,u,1.41µM*,u,0.708µM*[fluorescent],u
N#C/C(=N\Nc1cccc([N+](=O)[O-])c1)C(=O)c1ccc(Br)cc1,13.7%,10µM*,-2.9%,u,6.31µM*
CCOC(=O)c1ccc(NC(=O)c2nc[nH]c2C(=O)N[C@@H](C)C(=O)OC(C)(C)C)cc1,u,13.4%,x,u,u
CCCCN(CCCNC(=O)c1cc(Nc2ccc(OC)cc2)nc2ccccc12)Cc1ccccc1,4.9%,-15.0%,x,3.98µM*[quencher],x
N#C/C(=C\c1ccc(-c2cc(Cl)ccc2Cl)o1)C(=O)Nc1ccccc1C(=O)O,-3.9%,7.08µM*,x,-7.0%,x
Cc1oc2ccc(O)c(CN3CCN(C)CC3)c2c1C(=O)Nc1cccc(C(F)(F)F)c1,5.3%,u,x,-17.1%,x
O=c1[nH]c(-c2ccc(O)cc2)nc2scc(-c3cccs3)c12,-7.4%,u,x,u,37.0%
Cc1cc(Nc2ccccc2)n(-c2nc3ccccc3[nH]2)n1,-14.4%,u,0.0%,25.1µM*[quencher],-19.2%[46.1 µM]
CN1C(=O)Cc2cc(S(=O)(=O)CCC(=O)Nc3ccccc3)ccc21,-0.5%,-2.1%,x,-0.6%,x
COC(=O)/C=C/C(C)=C/C=C/C(C)=C/C=C/C=C(C)/C=C/C=C(C)/C=C/C(=O)O,u,12.6µM*,-2.2%,-23.1%,x
OC[C@@H]1[C@@H](c2ccc(F)cc2)C(c2ccc(F)cc2)=NN1c1ccccc1,-0.6%[81.3 µM],u,4.7%[39.9 µM],28.2µM*[quencher],x
Cc1ccc2c(c1)N(C(=O)N1CCC(C(=O)NC3CCCCCC3)CC1)CC(C)O2 (stereo unspecified),7.6%,u,x,10µM*[quencher],x
O=C(O)CC[C@@H](C(=O)O)N1C(=O)[C@@H]2[C@@H]3CC[C@H](C3)[C@@H]2C1=O,x,x,-1.0%[7.66 µM],x,x
O=C(Nc1ccc(Nc2ccccc2)cc1)C(Cl)(Cl)Cl,6.6%,u,-3.3%,7.94µM*[quencher],-13.0%
CC(C)Nc1ccc(-c2nc(-c3ccncc3)no2)cc1[N+](=O)[O-],-0.8%,-12.7%,x,-14.1%,x
Cc1ccc(-c2cc(-c3ccco3)c3c(N)c(C(=O)NN)oc3n2)cc1,-1.8%,10µM*,x,u,26.1%
CC(C)(C)C1C/C(=C/c2ccccn2)C(=O)/C(=C/c2ccccn2)C1 (stereo unspecified),u,11.2µM*,-4.1%,-24.6%,2µM*
NC(=NCCc1ccccc1)NS(=O)(=O)c1ccccc1,4.7%,-5.4%,3.6%,-6.4%,9.1%
COc1ccccc1Nc1nc(-c2cccc([N+](=O)[O-])c2)cs1,1.0%,u,x,14.1µM*[quencher],-7.9%
CCn1c(O)c(/C=N/N=C2CCCCC2)c2cc(C3=NNC(=O)CC3)ccc21,-3.9%,10µM*,x,-28.4%,10.4%
SMILES,Tau FP inhib,Tau fibril ThT,KinaseGlo FLuc,Tau fluor counter,NPSR antagonist
Cc1nn(-c2nc3ccccc3[nH]2)c(=O)c2ccccc12,8.5%,-7.5%,1.41µM*,-0.2%,-11.9%
Cc1cn2c(=O)cc(COC(=O)c3ccc(NC(=O)C(C)Oc4ccccc4)cc3)nc2s1 (stereo unspecified),8.5%,6.4%,x,-11.9%,x
COc1cccc(-c2nc(NC(C)C)c3ccccc3n2)c1O,9.9%,17.8µM*,1.4%,15.8µM*[quencher],-14.2%[46.1 µM]
Cc1ccc(N=Nc2c(C)[nH]n(C(N)=S)c2=O)cc1C,5.3%,4.47µM*,-1.9%,-3.9%,-12.3%
CCOc1ccc2nc(N3C(=O)/C(=C/c4ccccc4)NC3=S)sc2c1,u,3.55µM*,x,u,-1.9%[46.1 µM]
Cc1cnc(C(=O)Nc2ccc(N3CCN(C(=O)OC(C)(C)C)CC3)cc2)cn1,-6.6%,1.78µM*,-0.9%,-20.5%,-4.6%[46.1 µM]
CCC1=C2CC[C@H]3C(=O)N(c4ccccc4)C(=O)[C@H]3[C@H]2[C@@]2(Cc3ccccc3)C(=NCCc3c[nH]c4ccccc34)OC(=O)N2C1=O,0.9%,u,1.2%,u,x
CCOc1ccc(CCNC(=O)CSc2nnnn2-c2ccccc2Cl)cc1OCC,7.2%,u,x,-24.2%,x
COC(=O)C1=C(C(=O)OC)[C@@H]2N(C)c3ccccc3[C@@]23C[C@@H](CO)N(C(=O)c2cc(C)oc2C)C3=N1,-0.6%[11.6 µM],6.2%[11.5 µM],-5.6%[7.66 µM],-4.9%[11.6 µM],x
O=C(/C=C/c1ccccc1)c1ccc2c(c1)OCCCCO2,12.1%,u,-11.2%,4.1%,-26.9%[46.1 µM]
COc1ccc(CNC(=O)C2CCCN(S(=O)(=O)N(C)c3ccc(F)cc3)C2)cc1OC (stereo unspecified),-1.5%,5.9%,x,-7.5%,x
Nc1nc(N)c(N=Nc2ccc(S(N)(=O)=O)cc2)c(=O)[nH]1,0.2%,20µM*,x,-14.3%,25.1%
Cn1nc(C(F)(F)F)c2cc(C(=O)Nc3ccc(C(F)(F)F)cc3)sc21,28.2µM*,x,x,u,u
CN(C)c1ccc(/C=C/c2cc[n+]([O-])cc2)cc1,2.6%,u,-2.4%,-8.0%,-16.0%[46.1 µM]
Cc1ccccc1NS(=O)(=O)c1cc(C(=O)Nc2cccc([N+](=O)[O-])c2)ccc1C,-13.2%,u,-2.7%,14.1µM*[quencher],-32.9%
Cc1ccc2c(c1)C(=O)C1(O)CCN(c3ccccc3)C1=N2 (stereo unspecified),-12.5%,7.94µM*!,-1.3%[39.9 µM],-12.8%,x
COc1ccc2cc(CNc3ccccc3)c(=O)n(CC(=O)Nc3ccc(C(C)=O)cc3)c2c1,-8.4%,5.4%,x,12.6µM*[quencher],x
CCN(CCCNC(=O)c1ccc(Sc2ccc(F)cc2)c(NC(C)=O)c1)c1ccccc1,9.5%,-6.5%,x,u,x
Cc1[nH]n(-c2ccc(Cl)cc2)c(=O)c1N=Nc1cccnc1,-7.1%,x,x,-2.7%,-1.0%
O=C(Nc1cccc(S(=O)(=O)Nc2ccc(Cl)cc2)c1)c1cc2c(s1)CCCC2,14.1µM*,5.8%,5.2%,u,-45.3%
Cc1cc2ccccn2c1C(=O)c1ccc(NN)c([N+](=O)[O-])c1,4.5%,10µM*,-1.1%,u,-29.2%
CCN(C(=O)COC(=O)c1ccc(Cl)nc1)C1CCS(=O)(=O)C1 (stereo unspecified),-2.5%,-3.5%,3.0%,-4.3%,14.5%
CCOc1ccc(NC(=O)Cn2c(=O)n(CCCC(=O)NCCc3ccc(Cl)cc3)c(=O)c3ccccc32)cc1,-19.5%,0.5%,x,-2.4%,x
Cc1ccccc1N=CC1=C(O)c2ccccc2C1=O,-4.2%,u,12.6µM*,-22.0%,-38.1%
COC(=O)/C=C1\OC(c2ccccc2)=CC1=O,-9.8%,25.1µM*,-0.9%,-1.1%,-59.2%
